Data published in PubChem BioAssay AID687038 (Broad Institute, 2013).
The source made the active and inactive calls.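 Rule for the calls: active = curve showing a falling signal whose half-maximal concentration is at most twice the top valid dose; inconclusive = flat curve with a moderate drop, or an unreliable fit; inactive = the rest.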

Experiment: endogenous miR-21 quantity in Huh7 cells – cell-based, RT-qPCR, dry powder, selectivity assay for miR-122 inhibitor project, dose response (AID 687038)

Compound | outcome
CCN(CC)C(=O)c1cccc(NC(=O)c2ccc(Cl)cc2Cl)c1 | inactive
Nc1ccc(Oc2ccc(Br)cc2)cc1 | inactive
CN(CC(=O)Nc1cccc(Cl)c1)S(=O)(=O)c1ccc2c(c1)n(C)c(=O)c(=O)n2C | inactive
CN1C(=O)c2cc(NC(=O)c3cccc(F)c3)ccc2OC[C@@H]2O[C@@H](CC(=O)O)CC[C@H]21 | inactive
CN1C(=O)c2cc(NC(=O)c3cccc(F)c3)ccc2OC[C@H]2O[C@H](CC(=O)O)CC[C@H]21 | inactive
C[C@H]1CN([C@@H](C)CO)S(=O)(=O)c2ccc(C#Cc3ccncc3)cc2O[C@@H]1CN(C)C(=O)C1CCOCC1 | inactive
CCCCN(CCCC)C(=O)CN(C)S(=O)(=O)c1ccc2c(c1)n(C)c(=O)c(=O)n2C | inactive
COCC(=O)N(C)C[C@H]1Oc2cc(C#Cc3cccnc3)ccc2S(=O)(=O)N([C@H](C)CO)C[C@H]1C | inactive
Cc1cc(C(C)(C)C)cc(S(=O)(=O)NCCc2ccncc2)c1C | inactive
COc1ccc(-c2cnc3c(c2)C(=O)N([C@@H](C)CO)C[C@H](C)[C@H](CN(C)S(=O)(=O)c2ccc(OC)cc2)O3)cc1 | inactive
O=C(Nc1ccc(-c2nc3ccccc3o2)cc1)c1cc(-n2cnnc2)ccc1Cl | inactive
CO[C@@H]1CN(C)C(=O)c2cc(NS(=O)(=O)c3ccc(Oc4ccccc4)cc3)ccc2OC[C@H](C)NC[C@@H]1C | inactive
COCC(=O)N(C)C[C@H]1Oc2cc(-c3ccc(C#N)cc3)ccc2S(=O)(=O)N([C@@H](C)CO)C[C@H]1C | inactive
O=C(CNCCC1=CCCCC1)Nc1ccccc1N1CCCCCC1 | inactive
Cc1cc(C(C)(C)C)cc(S(=O)(=O)N2CCOCC2)c1C | inactive
CN1C(=O)c2cc(NC(=O)c3cccc(F)c3)ccc2OC[C@H]2O[C@@H](CC(=O)O)CC[C@@H]21 | inactive

Compound | outcome
CNC[C@@H]1Oc2cc(C#CC3CCCCC3)ccc2S(=O)(=O)N([C@@H](C)CO)C[C@@H]1C | inactive
CO[C@@H]1CN(C)C(=O)c2cc(NC(=O)c3ccc4c(c3)OCO4)ccc2OC[C@H](C)NC[C@@H]1C | inactive
O=C(NCCC1=CCCCC1)c1ccc2c(c1)sc1nc(-c3ccccc3)cn12 | inactive
COc1cccc(C(=O)Nc2ccc3c(c2)C(=O)N(C)C[C@@H](OC)[C@@H](C)CN[C@@H](C)CO3)c1 | inactive
Cn1c(=O)c(=O)n(C)c2cc(S(=O)(=O)N3CCOCC3)ccc21 | inactive
O=C(CN=C1NS(=O)(=O)c2ccccc21)Nc1ccccc1N1CCCCCC1 | inactive
CN1C(=O)c2cc(NC(=O)c3cccc(F)c3)ccc2OC[C@@H]2O[C@H](CC(=O)O)CC[C@H]21 | inactive
C[C@H]1CN([C@@H](C)CO)C(=O)c2cc(C#Cc3ccccc3F)cnc2O[C@H]1CN(C)C(=O)C1CCCCC1 | inactive
CN1C(=O)c2cc(NC(=O)c3cccc(F)c3)ccc2OC[C@H]2O[C@@H](CC(=O)O)CC[C@H]21 | inactive
C/C=C/c1cnc2c(c1)C(=O)N([C@@H](C)CO)C[C@H](C)[C@H](CN(C)S(=O)(=O)c1ccc(OC)cc1)O2 | inactive
CN(C)CCN1C(=O)c2cccc3cc(N)cc(c23)C1=O | inactive
O=C(c1ccc(CNc2c(NC3CCCCC3)c(=O)c2=O)cc1)N1CCc2ccccc21 | inactive
COCC(=O)N(C)C[C@H]1Oc2cc(C#Cc3cccnc3)ccc2S(=O)(=O)N([C@@H](C)CO)C[C@H]1C | inactive
C[C@H](CO)N1C[C@H](C)[C@@H](CN(C)C(=O)C2CCOCC2)Oc2cc(C#Cc3ccncc3)ccc2S1(=O)=O | inactive
CN1C(=O)c2cc(NC(=O)c3cccc(F)c3)ccc2OC[C@@H]2O[C@H](CC(=O)O)CC[C@@H]21 | inactive
O=S(=O)(NCCc1ccncc1)c1ccccc1 | inactive
